# PTAP TSG101 blk = blocks PTAP/TSG101 interaction to inhibit HIV-1 budding | Fluorescence polarization, FITC-PTAP peptide / Tsg101 binding | Potency, µM (titrated, usually from 115 µM), most hits filed as inhibitors | 340,000 tested, under 10 active; active = well fitted inhibition curve with a large enough effect in the main read-out, with a control signal flat, not every such curve was filed as active; inconclusive = small, poorly fitted or top-dose-only effect, or effect the other way, or a change in a side signal; inactive = no such curve, though single readings can be large or run the other way
#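 Compounds were pin-transferred onto Tsg101 binding domain (10 uM final) in HEPES pH 7.5 buffer, then FITC-PTAP peptide was added at 50 nM final. After 20 min at RT, polarization reported peptide displacement across a qHTS concentration series.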
# 12-LOX inh = inhibitors of human 12S-lipoxygenase ALOX12 | purified 12hLO, xylenol orange hydroperoxide absorbance | Potency, µM (titrated, usually from 108 µM), hits mostly inhibitors | 1.1% of 580,000 active
#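 Hydroperoxide product was detected by ferrous iron/xylenol orange as the 573 to 405 nm absorbance ratio. Arachidonic acid at 40 uM (final) was turned over for 30 min at room temperature by 150 nM human 12hLO, pH 7.0 Hepes buffer, after 15 min compound preincubation.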
# Eya2 phos inh = inhibitors of human Eya2 phosphatase activity | O00167 | recombinant Eya2, OMFP fluorescence dephosphorylation (OMFP is methylfluorescein phosphate) | Potency, µM (titrated, usually from 76.9 µM), actives largely listed as inhibitors | 0.006% of 330,000 active
#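 Eya2 protein (added as 0.2 uM solution) was preincubated with compound for 10 min at ambient temperature in 50 mM HEPES pH 7.5, 50 mM NaCl, 5 uM MgCl2, 0.05% BSA, 1 mM DTT. OMFP (added at 50 uM) then reacted 10 min; fluorescence read at 485/525 nm.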
# USP2a inh = inhibitors of human ubiquitin-specific protease USP2a; Potency, µM (titrated, usually from 38.3 µM), most hits filed as inhibitors; USP2 core, Ub-CHOP2 coupled fluorogenic reporter, 485/531; 0.01% of 330,000 active; O75604; AID 463254
# Target sequence (O75604 whole entry, looked up): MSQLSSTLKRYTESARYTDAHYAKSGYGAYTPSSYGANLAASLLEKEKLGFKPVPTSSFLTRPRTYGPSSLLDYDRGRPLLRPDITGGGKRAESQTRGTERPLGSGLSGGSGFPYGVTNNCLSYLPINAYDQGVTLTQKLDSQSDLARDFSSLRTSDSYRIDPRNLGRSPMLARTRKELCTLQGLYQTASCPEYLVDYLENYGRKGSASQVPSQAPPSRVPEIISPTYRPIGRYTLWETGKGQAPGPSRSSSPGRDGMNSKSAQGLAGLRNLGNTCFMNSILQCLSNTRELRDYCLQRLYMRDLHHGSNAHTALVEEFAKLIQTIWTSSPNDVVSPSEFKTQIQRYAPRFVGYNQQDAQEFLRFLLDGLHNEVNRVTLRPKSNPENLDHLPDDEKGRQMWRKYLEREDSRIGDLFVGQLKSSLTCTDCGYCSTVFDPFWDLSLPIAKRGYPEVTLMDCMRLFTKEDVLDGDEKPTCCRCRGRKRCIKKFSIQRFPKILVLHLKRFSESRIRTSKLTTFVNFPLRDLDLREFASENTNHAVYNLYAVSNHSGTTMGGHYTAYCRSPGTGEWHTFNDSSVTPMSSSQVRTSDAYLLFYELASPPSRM
#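 Cell-free coupled assay: 10nM USP2 core preincubated 30min RT with compound in Tris-HCl pH 8.0/CaCl2/CHAPS buffer, then 25nM Ub-CHOP2 and 25nM reporter substrate; fluorescence (Ex 485/Em 531) read after 60min RT, normalized to NEM inhibition, concentration-response curves fitted.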
# Numbers stand for hits; – = inactive; ? = inconclusive; · = no result shown; ! = not confirmed by another sample; [ ] = remark or other dose. In the library only some 1.1% were active in any assay of this set; here they are far more common. Unless noted, calls follow the shape of the dose curve; as a rule, active = well fitted curve in the direction sought with a large enough effect; inconclusive = small, poorly fitted or top-dose-only effect, or another doubt; inactive = no such curve, though single readings can be large; an effect the other way counts as inactive or inconclusive.
SMILES,PTAP TSG101 blk,12-LOX inh,Eya2 phos inh,USP2a inh
CC(C)Cn1c(-c2csc(C(C)C)c2)n[nH]c1=S,–,39.8µM,–,–
CCOc1ccc2c(c1)cc(C(=O)NC(C)C)n2C,·,–,·,·
CC1CCCN(CC(=O)NCCC2=CCCCC2)C1 (stereo unspecified),·,–,·,·
O=C(NCCNCc1ccccc1)c1ccco1,–,28.2µM,·,·
CC1CCC(COC(=O)C[N+]2(C)CCCCC2)C(C)C1 (stereo unspecified),·,22.4µM,·,·
CCCCCCOc1ccc(C(=O)CCN(C)C)cc1,·,32µM,·,·
Cc1cc(-c2n[nH]c(=S)n2/N=C/c2ccc(Cl)c([N+](=O)[O-])c2)n[nH]1,–,39.8µM,–,–
Cc1oc2cc(OCC(=O)O)ccc2c(=O)c1Oc1ccccc1Br,·,31.6µM,·,·
O=C(O)c1cccc2cccc(-c3c4ccc(=O)c(O)c-4oc4c(O)c(O)ccc34)c12,–,6.31µM,·,·
COCCn1nnnc1C(c1ccc(OC)cc1OC)N1CCN(c2ccccc2F)CC1 (stereo unspecified),–,39.8µM,–,–
CC(OC(=O)c1cc(-c2ccco2)nc2ccccc12)C(=O)NC(=O)NC(C)(C)C (stereo unspecified),·,8.91µM,·,·
CC(C)c1cccc(O)c(=O)c1,–,14µM!,–,–
N#C/C(=C\c1coc2ccc(O)cc2c1=O)C(=O)Nc1nc2ccccc2s1,?,11.2µM,?,–
CCCc1cc(=O)oc2cc(OC(C)C(=O)NCc3ccccn3)ccc12 (stereo unspecified),·,–,·,·
C#CCOCCOCCOCCNc1nc(N2CCN(C(=O)CCCCCCCCCCNC(=O)[C@H](CCCCN)n3cc(C[C@@H](C)CC)nn3)CC2)nc(N2CCN(C(=O)CCCCCCCCCCNC(=O)[C@@H]([C@H](C)O)n3cc(C)nn3)CC2)n1,–,·,–,–
Cc1c2c(=O)n(-c3ccc(F)cc3)[nH]c2cc(=O)n1Cc1ccccc1,·,11.2µM,·,·
CCCn1ccnc1CN1CCCn2nc(-c3nc4ccccc4n3C)cc2C1,·,–,·,·
CC(Sc1ccc2nnc(-c3ccc(F)cc3)n2n1)C(=O)O (stereo unspecified),–,?,–,–
COc1cccc(N2C(=O)NC(=NC3CCCC3)C23CCCN(CC2CC2)C3)c1 (stereo unspecified),·,–[6.33 µM],·,·
COc1cc(OC)c(N(C)S(=O)(=O)c2cccc(C(=O)NCc3cccs3)c2)cc1Cl,·,10µM,·,·
NC(=S)Nc1ccc(S(=O)(=O)c2ccc(NC(N)=S)cc2)cc1,–,39.8µM,–,–
O=C(NNC(=S)NC(=O)c1cccc([N+](=O)[O-])c1)c1ccc(Br)cc1,–,39.8µM,–,–
COCCNC(=S)Nc1ccc(N2CCOCC2)c(S(=O)(=O)Nc2ccc(Cl)cc2)c1,·,5.01µM,·,·
CC(Oc1ccc(Br)cc1Cl)C(=O)NC1(C#N)CCCCC1 (stereo unspecified),·,–,·,·
COc1ccc(CN(C(=O)c2ccco2)c2ccc(CC(=O)NCc3ccccc3)cc2)cc1,·,–,·,·
SMILES,PTAP TSG101 blk,12-LOX inh,Eya2 phos inh,USP2a inh
Nc1c(C(=O)Nc2ccc(C(=O)O)cc2)sc2nc3c(cc12)CCCC3,·,17.8µM,·,·
Cc1c(C)n(-c2ccc(Cl)cc2)c2ncn(CC(=O)NC(C)c3ccccc3)c(=O)c12 (stereo unspecified),·,25µM,·,·
COC(=O)C1=C(C)N(Cc2ccccc2)C(=S)NC1c1ccc(Cl)cc1 (stereo unspecified),·,35.5µM,·,·
CSC1=N/C(=C\c2ccc(C)o2)C(=O)S1,–,44.7µM,–[15.4 µM],–
CC(=NNC(=S)SCc1ccccc1)c1ccccn1,–,?,·,·
O=C(NC(=S)Nc1ccc2c(c1)OCCO2)c1ccc(F)cc1Cl,–,–,–,–
O=C(COC(=O)c1ccccc1O)Nc1ncc(Cl)cc1Cl,–,?,–,–
Cc1c(C(c2cccc([N+](=O)[O-])c2O)c2c(C)n(C)n(-c3ccccc3)c2=O)c(=O)n(-c2ccccc2)n1C,·,–,–,–
Cc1ccsc1C(=O)N1CCCn2cc(-c3cccc(C#N)c3)nc21,·,–,·,·
OC1(CN2CCN(c3cnccn3)CC2)CNCCOC1 (stereo unspecified),·,10µM,·,·
CC(C)c1ccc(/C=C(\C#N)C(=O)NC2CCCC2)cc1,·,–,·,·

# Screens from PubChem.
